# The campaign covered roughly 1,000 compounds. About 25 (2%) were called active.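 Rule for the calls: active = fitted rise in melting shift crosses a set limit at or below the top valid dose tested; inconclusive = flat fit at mid-level activity, or a poor quality fit; inactive = the rest.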 Not all results are given here.
# Molecular target: Fibroblast growth factor 22 (Homo sapiens) (UniProt Q9HCT0)
# Experiment: binders of human FGF22 protein, dose response, FGF22 synaptogenesis inhibitor project, biophysical, thermal shift, cherry-pick retest (AID 720646)
# Settings: recombinant FGF22 thermal shift, SYPRO orange fluorescence; series mostly up to 38 µM
# Sequence of Fibroblast growth factor 22 (Homo sapiens) (Q9HCT0 whole entry, looked up): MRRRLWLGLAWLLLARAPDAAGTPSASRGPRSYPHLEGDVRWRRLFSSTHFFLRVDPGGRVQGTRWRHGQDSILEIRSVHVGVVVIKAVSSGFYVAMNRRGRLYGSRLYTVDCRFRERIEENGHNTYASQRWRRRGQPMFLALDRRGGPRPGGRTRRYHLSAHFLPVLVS
row,Structure (SMILES),outcome
1,O=C(N/N=C/c1ccc(OCc2ccccc2)cc1)c1ccc(O)cc1,inactive
2,CN1C(=O)c2cc(NC(=O)c3cccc(F)c3)ccc2OC[C@@H]2O[C@H](CC(=O)N3CCc4ccccc4C3)CC[C@@H]21,inactive
3,CNC[C@@H]1Oc2ccc(NC(=O)C3CCCCC3)cc2C(=O)N([C@@H](C)CO)C[C@H]1C,inactive
4,O=C(c1ccccc1F)N1CC(=O)N2[C@H](C1)[C@H](c1ccc(-c3ccc(F)cc3)cc1)[C@@H]2CO,inactive
5,CCCCN1CC(N2CCN(Cc3cccc(C)c3)CC2)CS1(=O)=O (stereo unspecified),inactive
6,O=C(Cc1cccnc1)N[C@H]1CC[C@H](CCn2cc(-c3ccccc3F)nn2)O[C@H]1CO,inactive
7,CC(=O)NC[C@@H]1[C@@H](c2ccccc2)[C@@H](CO)N1C(=O)Cc1cccnc1,inactive
8,O=S(=O)(ON(c1ccccc1)S(=O)(=O)c1ccccc1)c1ccccc1,inactive
9,O=C1C=CCCN1C(=O)/C=C/c1ccc(F)cc1,inactive
10,CC(=O)N1c2ccc(S(=O)(=O)N3CCC(C(=O)NCc4ccc(F)cc4)CC3)cc2CC1C (stereo unspecified),inactive
11,CCCOc1ccc(NC(=O)CC2C(=O)N(C)C(=S)N2Cc2ccc3c(c2)OCO3)cc1 (stereo unspecified),inactive
12,Cc1cccc(S(=O)(=O)N2C[C@@H](O)COC[C@H]3O[C@H](CC(=O)Nc4ccc(-c5ccccc5)cc4)CC[C@@H]32)c1,inactive
13,Cc1c(CCO)sc[n+]1CC(=O)OC12CC3CC(CC(C3)C1)C2,inactive
14,COc1cc(NC(=O)c2ccc3c(c2)OCO3)ccc1NC(=O)c1cccs1,inactive
15,O=C(N[C@@H]1C=C[C@H](CC(=O)N2CCCCC2)O[C@H]1CO)c1cccc(F)c1,inactive
16,CS(=O)(=O)c1ccc2nc(NC(=O)c3ccc(Cl)nc3)sc2c1,inactive
17,CC(=O)Nc1ccc(S(=O)(=O)N(CCc2ccccc2)CC(=O)N/N=C/c2ccc(C(=O)O)cc2)cc1,inactive
18,COCCN(C(=O)C(C)C)c1nnc(-c2ccc(C(C)(C)C)cc2)s1,inactive
19,Cc1ccc(NC(=O)Nc2cccnc2)cc1,inactive
20,CN1C(=O)c2cccc3c(N)ccc(c23)C1=O,inactive
21,O=C(N/N=C/c1ccc([N+](=O)[O-])cc1)c1c[nH]c2ccccc12,inactive
22,O=C(Nc1ccccc1F)N1[C@H](CO)[C@H]2c3ccccc3NC[C@H]21,inactive
23,C[C@@H]1CN([C@@H](C)CO)S(=O)(=O)c2ccc(-c3ccncc3)cc2O[C@@H]1CN(C)C(=O)Nc1ccc(F)cc1,inactive
24,O=C(NN1C(=O)C2C3C=CC(O3)C2C1=O)c1ccccc1 (stereo unspecified),inactive
25,COc1ccccc1C(=O)NNC(=O)c1ccc(NC(=O)c2ccccc2)cc1,inactive
26,NS(=O)(=O)c1cccc(NC(=O)COC(=O)c2cc([N+](=O)[O-])ccc2N2CCCC2)c1,inactive

row,Structure (SMILES),outcome
1,COc1ccccc1NC(=O)N1[C@H](C#N)[C@H](c2ccccc2)[C@H]1CO,inactive
2,OC[C@H]1[C@H](c2ccc(-c3cccnc3)cc2)[C@H]2CN(Cc3ccccn3)CCCCN21,inactive
3,O=C(Nc1nnc(-c2ccccc2F)s1)c1ccccc1F,inactive
4,C[C@H]1CN([C@@H](C)CO)C(=O)Cc2cc(NC(=O)Cc3cn(C)c4ccccc34)ccc2O[C@@H]1CN(C)Cc1ccccc1,inactive
5,CC(C)NC(=O)N(C)C[C@@H]1Oc2c(NC(=O)c3nc4ccccc4s3)cccc2C(=O)N([C@H](C)CO)C[C@H]1C,inactive
6,O=C(C[C@H]1CC[C@H]2[C@@H](COC[C@H](O)CN2S(=O)(=O)c2cccc(Cl)c2)O1)Nc1ccccc1,inactive
7,COc1ccc(-c2ccc([C@H]3[C@H]4CN(C(=O)c5ccc6c(c5)OCO6)CCCCN4[C@H]3CO)cc2)cc1,inactive
8,O=C(N/N=C/c1c[nH]c2ccccc12)c1cc2ccccc2o1,inactive
9,COc1cc([N+](=O)[O-])ccc1NC(=O)CN1CCCC1,inactive
10,COCC(=O)Nc1ccc2c(c1)OC[C@H](C)N(C)C[C@@H](C)[C@@H](OC)CN(C)C2=O,inactive
11,Cc1ccc(S(=O)(=O)NCCC(=O)Nc2ccc(C)c(Cl)c2)cc1C,inactive
12,COc1ccc(-c2cc(=O)oc3cc(OCC(=O)N[C@@H](Cc4c[nH]c5ccccc45)C(=O)O)ccc23)cc1,inactive
13,C[C@H]1CN([C@@H](C)CO)S(=O)(=O)c2ccc(C3=CCCC3)cc2O[C@H]1CN(C)C(=O)Nc1ccc2c(c1)OCO2,inactive
14,O=C(C[C@H]1C[C@@H]2c3cc(NC(=O)Nc4ccc(C(F)(F)F)cc4)ccc3O[C@@H]2[C@@H](CO)O1)NCC1CC1,inactive
15,CC(C)(C)N1C(=O)c2c(C(=O)OCc3ccccc3)[nH]c(-c3ccccc3)c2C1=O,inactive
16,Cc1ccc(S(=O)(=O)Nc2nc3ccccc3s2)cc1[N+](=O)[O-],inactive
17,O=C(N/N=C/c1ccc(Cl)c(Cl)c1)c1ccc2nc[nH]c2c1,inactive
18,O=C(COc1ccc([N+](=O)[O-])cc1)Nc1cccc(C(=O)Nc2ccccc2C(=O)O)c1,inactive
19,O=C(NCCc1c[nH]c2ccccc12)C(=O)NCC1CCCO1 (stereo unspecified),inactive
20,Cc1ccc(NC(=O)O/N=C/c2cccc([N+](=O)[O-])c2)cc1,inactive
21,Cc1ccc(S(=O)(=O)N(C)C[C@@H]2Oc3cc(C4=CCCC4)ccc3S(=O)(=O)N([C@@H](C)CO)C[C@@H]2C)cc1,inactive
22,CCn1ccnc1CN(C)C(=O)c1ccc2nc(Cc3ccc(OC)cc3)oc2c1,inactive
23,C[C@@H]1CCCCO[C@@H](CN(C)Cc2ccncc2)[C@H](C)CN([C@H](C)CO)C(=O)c2cc(NC(=O)Cc3ccccc3)ccc2O1,inactive
24,C[C@@H]1CN([C@H](C)CO)S(=O)(=O)c2ccc(-c3ccncc3)cc2O[C@@H]1CN(C)C(=O)Nc1ccc(C(F)(F)F)cc1,inactive
25,CC(C)NC(=O)N1C[C@@H]2[C@H](c3ccccc31)[C@H](CO)N2C(=O)c1ccccn1,inactive

# Source: PubChem BioAssay AID720646 (Broad Institute, 2013)
